LASV entry inh: qHTS for Inhibitors of binding or entry into cells for Lassa Virus; Lassa virus pseudotype entry inhibition, cell reporter; Potency, µM (series often up to 37.9 µM), inactives show top-dose activity change, negative = inhibition, usual class: inhibitors; AID 540256, 2011; hit rate 1.2% among 300,000; calls by dose curve; tested in HEK293 cells; also: potency is read from the fitted curve at half-maximal effect; % is scaled to controls: 0 for no effect and ±100 for the full control effect; nearly all actives have a fitted effect of over 50% in size
Marburg entry inh: qHTS for inhibitors of binding or entry into cells for Marburg Virus. Marburg virus pseudotyped entry inhibition, cell reporter. Potency, µM (doses to about 37.8 µM), inactives show at the highest dose activity change, negative = inhibition, most hits filed as inhibitors. hit rate 1.8% among 300,000. AID 540276, 2011; calls by dose curve; tested in HEK293 cells; also: potency is read from the fitted curve at half-maximal effect; % is scaled to controls: 0 for no effect and ±100 for the full control effect
VACV Venus inh: qHTS for Stage-Specific Inhibitors of Vaccinia Orthopoxvirus: Venus Reporter Primary qHTS; Vaccinia virus Venus reporter expression, fluorescence; Potency, µM (highest dose often 36.5 µM), for the others: at the highest dose activity change, negative = inhibition, actives largely listed as inhibitors; hit rate 0.46% among 330,000; calls by dose curve; tested in A549 cells; also: potency is read from the fitted curve at half-maximal effect; % is scaled to controls: 0 for no effect and ±100 for the full control effect; nearly all actives have a fitted effect of over 30% in size
Cycloheximide cs: Cycloheximide Counterscreen for Small Molecule Inhibitors of Shiga Toxin | cell reporter, cycloheximide protein synthesis inhibition counterscreen | max response, % | hit rate 12% among 300,000; in the data active = max response mostly above about 13%, no sharp cut-off; inactive = mostly below about 14%; also: read at 38.3 µM for the half of the compounds with a filed dose; 0% is about no effect
Vaccinia mCherry: qHTS for Stage-Specific Inhibitors of Vaccinia Orthopoxvirus: mCherry Reporter Primary qHTS. Vaccinia virus mCherry reporter infection, fluorescence. Potency, µM (doses to about 36.5 µM), for the others: top-dose activity change, negative = inhibition, most hits filed as inhibitors. hit rate 0.63% among 310,000; calls by dose curve; tested in A549 cells; also: potency is read from the fitted curve at half-maximal effect; % is scaled to controls: 0 for no effect and ±100 for the full control effect; nearly all actives have a fitted effect of over 35% in size
Shiga toxin inh: A qHTS for Small Molecule Inhibitors of Shiga Toxin; Vero cells, Shiga toxin protein synthesis inhibition reporter; inhibition, % at 38.7 µM; hit rate 9.2% among 290,000; in the data active = inhibition mostly above about 28%, no sharp cut-off; inactive = mostly below about 43%; also: 0% is about no effect
The depositor's hits bear a star; [ ] = another dose, or the depositor's remark. Shown is part of a subset that was picked to be rich in hits.

What do the screens show for `Cc1ccc(S(=O)(=O)N2[C@@H](c3ccc(Cl)cc3)C(C(=O)O)=CC[C@H]2c2ccc(Cl)cc2)cc1`?
VACV Venus inh: -15.1%; Vaccinia mCherry: inactive

Results for CCOC(=O)c1ccc(Nc2cnc3ccccc3n2)cc1 ?
LASV entry inh: 15.5%; Marburg entry inh: inconclusive; VACV Venus inh: 2.9%; Cycloheximide cs: 46.6*; Vaccinia mCherry: 0.5%; Shiga toxin inh: 77.9*

How did CC(C)Cc1nn2c(=O)cc(COC(=O)c3ccc(NC(=O)CCc4ccccc4)cc3)nc2s1 do in these assays?
LASV entry inh: inconclusive; VACV Venus inh: -3.9%; Vaccinia mCherry: -10.7%

How did COc1ccc(C(=O)Nc2nc3nc(C)c(Cc4ccccc4)c(=O)n3[nH]2)cc1OC do in these assays?
LASV entry inh: inconclusive; Marburg entry inh: 11.7%[46.1 µM]; VACV Venus inh: -10.8%; Vaccinia mCherry: inactive

How did NNc1nc2ccccc2c(=O)n1Cc1ccccc1 do in these assays?
LASV entry inh: -7.1%[46.1 µM]; Marburg entry inh: inconclusive; VACV Venus inh: -20.6%; Cycloheximide cs: 29.2*; Vaccinia mCherry: 1.7%; Shiga toxin inh: 42.8*

What do the screens show for `Cn1c(NC(=O)/C=C/c2ccco2)cc(=O)n(C)c1=O`?
LASV entry inh: inconclusive; Marburg entry inh: inconclusive; VACV Venus inh: -3.2%; Cycloheximide cs: 19.2; Vaccinia mCherry: -1.0%; Shiga toxin inh: 15.0

How did CN(C)c1ccc(CNC2CC(C)(C)NC(C)(C)C2)cc1 do in these assays?
LASV entry inh: 11.6µM*; Marburg entry inh: inconclusive; VACV Venus inh: -13.8%; Cycloheximide cs: -0.8; Vaccinia mCherry: -25.4%; Shiga toxin inh: 17.9

How did COc1ccc(CCNc2nc(C)cc(C)c2C#N)cc1OC do in these assays?
Cycloheximide cs: -5.4; Shiga toxin inh: -14.0

What do the screens show for `CN(Cc1ccccc1)Cc1cc(=O)oc2ccccc12`?
LASV entry inh: inconclusive; VACV Venus inh: 7.1%; Vaccinia mCherry: 16.4%

Results for COc1ccccc1N1CCN(C(=O)CCNS(=O)(=O)c2ccc3c(c2)CCN3C(=O)C2CC2)CC1 ?
LASV entry inh: -2.0%[46.1 µM]; VACV Venus inh: -13.5%; Vaccinia mCherry: -13.1%

Results for O=C(Nc1ncc(Cc2ccc(SC(F)F)cc2)s1)c1ccc(OC(F)F)cc1 ?
LASV entry inh: inconclusive; Marburg entry inh: 5.62µM*; VACV Venus inh: inconclusive; Cycloheximide cs: -0.7; Vaccinia mCherry: -1.1%; Shiga toxin inh: 12.0

What do the screens show for `CCCCCCCNC(=O)C1(CC2CC(c3cccc(Br)c3)=NO2)CCNCC1` (stereo unspecified)?
VACV Venus inh: 11.2µM*; Cycloheximide cs: 8.2*; Vaccinia mCherry: inconclusive; Shiga toxin inh: 32.6*

What do the screens show for `CCn1nc(C)c2c(-c3ccccc3)cc(=O)n(C(C)C(=O)NCCC(C)C)c21` (stereo unspecified)?
LASV entry inh: -34.0%[46.1 µM]; VACV Venus inh: 7.4%; Vaccinia mCherry: 1.1%

How did Cc1cc(C)n(CC(C)NC(=O)CCc2nnc(CCc3ccccc3)o2)n1 (stereo unspecified) do in these assays?
LASV entry inh: -7.8%; Marburg entry inh: 11.2%[46.1 µM]; VACV Venus inh: -19.7%; Cycloheximide cs: 5.3; Vaccinia mCherry: -0.7%; Shiga toxin inh: 2.8

How did Cc1cccc2c(N3CCCC3)nc(CNS(=O)(=O)c3ccccc3Cl)nc12 do in these assays?
VACV Venus inh: 2.8%; Vaccinia mCherry: -6.2%

How did COc1ccc(C)cc1NC(=O)c1cc2ccccc2cc1OCC(=O)NCc1ccco1 do in these assays?
LASV entry inh: 1.5%; Marburg entry inh: -8.4%; VACV Venus inh: 6.0%; Cycloheximide cs: 29.7*; Vaccinia mCherry: -4.1%; Shiga toxin inh: 7.5

How did Cc1cccc(Nc2nc(C)cc(C)n2)c1 do in these assays?
Cycloheximide cs: 15.5*; Shiga toxin inh: 24.1*

How did O=C1N/C(=C\c2nc3ccccc3s2)c2ccccc21 do in these assays?
Cycloheximide cs: 62.1*; Shiga toxin inh: 75.5*

Results for N/C(=N\OC(=O)C12CC3CC(CC(C3)C1)C2)c1ccccn1 ?
LASV entry inh: inconclusive; Marburg entry inh: inconclusive; VACV Venus inh: -4.7%; Cycloheximide cs: 41.1*; Vaccinia mCherry: -12.0%; Shiga toxin inh: 42.8*

How did CCN(Cc1ccccc1)S(=O)(=O)c1ccc(C(=O)N(CCCN(C)C)c2nc3c(F)cccc3s2)cc1 do in these assays?
LASV entry inh: inconclusive; Marburg entry inh: 8.91µM*; VACV Venus inh: -18.9%; Cycloheximide cs: -3.9; Vaccinia mCherry: -22.6%; Shiga toxin inh: -2.6

Results for C=C1CCC[C@]2(C)C[C@H]3OC(=O)C(CNC(C)CCCC(C)C)[C@H]3CC12 (stereo partly specified) ?
LASV entry inh: inconclusive; Marburg entry inh: inconclusive; VACV Venus inh: 7.08µM*; Cycloheximide cs: -2.9; Vaccinia mCherry: inconclusive; Shiga toxin inh: -9.8

How did Cc1ccc(OCCN(C)C(=O)c2cc(COc3ccc(F)cc3F)on2)cc1 do in these assays?
LASV entry inh: -2.3%; Marburg entry inh: 22.1%; VACV Venus inh: -15.9%; Cycloheximide cs: 12.6*; Vaccinia mCherry: inactive; Shiga toxin inh: 33.0

What do the screens show for `COc1cccc(CN2CCCC(c3nc(-c4ccncc4)ncc3-c3ccccc3)C2)c1O` (stereo unspecified)?
VACV Venus inh: -16.8%; Vaccinia mCherry: -29.6%

Results for COc1cccc(/C=C2\SC(=S)N(C(Cc3ccccc3)C(=O)O)C2=O)c1 (stereo unspecified) ?
LASV entry inh: -3.9%[46.1 µM]; Marburg entry inh: 11.2%[46.1 µM]; VACV Venus inh: -17.2%; Cycloheximide cs: 1.5; Vaccinia mCherry: inactive; Shiga toxin inh: -7.3

Results for O=C(CSc1n[nH]c(=O)n1-c1cccnc1)Nc1ccccc1 ?
Cycloheximide cs: -1.6; Shiga toxin inh: 32.5

How did CC(C)CC(CSc1ccc(Br)cc1)N1CCN(CCc2ccccc2)CCC1=O (stereo unspecified) do in these assays?
Cycloheximide cs: 28.7*; Shiga toxin inh: 49.2*

What do the screens show for `Cc1ccc2c(C)c(C(=O)N(C)C(C)c3ccncn3)oc2c1C` (stereo unspecified)?
Cycloheximide cs: 13*; Shiga toxin inh: 54*

What do the screens show for `COc1ccc2cc(CN(C(=O)Nc3ccccc3OC)C3CCCC3)c(=O)[nH]c2c1`?
LASV entry inh: inconclusive; Marburg entry inh: 8.91µM*; VACV Venus inh: -12.6%; Cycloheximide cs: -4.8; Vaccinia mCherry: -26.9%; Shiga toxin inh: -8.2

What do the screens show for `CCOC(=O)c1sc(NC(=O)CC(C)c2ccccc2)nc1C` (stereo unspecified)?
LASV entry inh: inconclusive; Marburg entry inh: 5.62µM*; VACV Venus inh: -26.3%; Cycloheximide cs: -1.5; Vaccinia mCherry: -14.6%; Shiga toxin inh: 9.8

What do the screens show for `N/C(=N\OC(=O)CC1CCCCC1)c1ccccn1`?
LASV entry inh: inconclusive; Marburg entry inh: 2.0%; VACV Venus inh: -19.7%; Cycloheximide cs: 14.2; Vaccinia mCherry: inactive; Shiga toxin inh: 38.6

How did O=C(Oc1ccc2ccccc2c1)c1cncc(Br)c1 do in these assays?
LASV entry inh: 0.0%; Marburg entry inh: inconclusive; VACV Venus inh: -1.7%; Cycloheximide cs: 2.2; Vaccinia mCherry: -13.2%; Shiga toxin inh: -13.0

Screening results: PubChem BioAssay, National Center for Advancing Translational Sciences (NCATS)
